What all share (assay): DAPPL (digital affinity profiling via proximity ligation, sequencing); 10 mM Tris-HCl pH 7.5, 50 mM NaCl, 1 mM DTT, 4% glycerol, room temperature, 30 min; GST-TFs on glutathione beads, 16-mer random dsDNA library, 0.1% formaldehyde crosslink after washing; high values mean tight binding
One test has as its target T1, FEV (Homo sapiens, UniProt Q99581 1-238).
T1 sequence: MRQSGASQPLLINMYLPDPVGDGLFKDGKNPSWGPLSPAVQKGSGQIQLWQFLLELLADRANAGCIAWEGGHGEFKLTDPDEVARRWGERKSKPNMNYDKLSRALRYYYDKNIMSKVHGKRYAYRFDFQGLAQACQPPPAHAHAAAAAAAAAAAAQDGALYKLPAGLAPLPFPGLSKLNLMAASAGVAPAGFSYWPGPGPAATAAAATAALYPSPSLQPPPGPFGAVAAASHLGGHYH
The note with it: protein: recombinant; tags: N-terminal GST; dsDNA, one strand shown. A digest of the protocol:
(§1)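 Binding signal is given per hexamer as its read frequency for a factor divided by its frequency in the tag-only sample. GST-fused human transcription factors were expressed in yeast, captured on glutathione beads, barcoded with DNA and pooled with that sample, then incubated with 200 nmole of a 16-mer random double-stranded DNA library in Tris/NaCl/DTT/glycerol buffer for 30 min at room temperature. The pools were then washed, crosslinked, proximity-ligated, amplified by PCR and sequenced on an Illumina NextSeq500.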

The next test deals with ETV5 (Homo sapiens, UniProt P41161 1-510). The note with it: protein: recombinant; tags: N-terminal GST; dsDNA, one strand shown. A digest of the protocol: as §1
In the next test the target is HSF1 (Homo sapiens, UniProt Q00613 1-529). The note with it: protein: recombinant; tags: N-terminal GST; chain copies: 3; dsDNA, one strand shown. A digest of the protocol: as §1
The target of the next test is T2, SPIC (Homo sapiens, UniProt Q8N5J4 1-248).
T2 sequence: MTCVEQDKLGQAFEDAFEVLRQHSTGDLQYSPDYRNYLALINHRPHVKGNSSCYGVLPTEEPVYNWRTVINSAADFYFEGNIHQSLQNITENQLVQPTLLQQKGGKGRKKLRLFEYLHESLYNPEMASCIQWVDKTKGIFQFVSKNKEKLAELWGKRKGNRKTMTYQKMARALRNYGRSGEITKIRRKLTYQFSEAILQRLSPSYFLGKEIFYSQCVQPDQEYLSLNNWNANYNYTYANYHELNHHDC
The note with it: protein: recombinant; tags: N-terminal GST; dsDNA, one strand shown. A digest of the protocol:
as §1

The next test concerns the target ELF4 (Homo sapiens, UniProt Q99607 1-663). The note with it: protein: recombinant; tags: N-terminal GST; dsDNA, one strand shown. In short, it runs like this: as §1
For a further test, the target named is T3, ELK4 (Homo sapiens, UniProt P28324-2 1-405).
T3 sequence: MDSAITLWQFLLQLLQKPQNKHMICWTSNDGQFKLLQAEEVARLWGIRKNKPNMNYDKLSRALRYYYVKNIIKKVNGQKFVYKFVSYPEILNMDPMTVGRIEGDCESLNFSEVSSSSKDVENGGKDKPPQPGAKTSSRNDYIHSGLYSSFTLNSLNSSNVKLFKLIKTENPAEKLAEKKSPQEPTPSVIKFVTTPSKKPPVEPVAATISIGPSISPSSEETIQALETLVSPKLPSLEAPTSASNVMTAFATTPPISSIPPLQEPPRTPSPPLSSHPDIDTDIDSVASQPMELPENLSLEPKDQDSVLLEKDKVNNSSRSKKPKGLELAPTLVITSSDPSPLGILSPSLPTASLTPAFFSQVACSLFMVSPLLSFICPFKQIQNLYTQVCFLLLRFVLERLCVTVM
The note with it: protein: recombinant; tags: N-terminal GST; dsDNA, one strand shown. In short, it runs like this:
as §1

For another test, the target named is T4, ETV2 (Homo sapiens, UniProt O00321 1-342).
T4 sequence: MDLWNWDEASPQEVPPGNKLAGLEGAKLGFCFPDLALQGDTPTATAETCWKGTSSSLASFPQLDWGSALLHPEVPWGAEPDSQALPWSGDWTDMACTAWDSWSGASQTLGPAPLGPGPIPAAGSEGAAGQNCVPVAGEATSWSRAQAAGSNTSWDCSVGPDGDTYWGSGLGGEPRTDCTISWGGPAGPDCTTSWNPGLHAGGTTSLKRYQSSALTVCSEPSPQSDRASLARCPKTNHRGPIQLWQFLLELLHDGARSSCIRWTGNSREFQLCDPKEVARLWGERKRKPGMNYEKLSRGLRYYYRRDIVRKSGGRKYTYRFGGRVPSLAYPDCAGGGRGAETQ
The note with it: protein: recombinant; tags: N-terminal GST; dsDNA, one strand shown. In short, it runs like this:
as §1

A further test addresses T5, ELF3 (Homo sapiens, UniProt P78545 1-371).
T5 sequence: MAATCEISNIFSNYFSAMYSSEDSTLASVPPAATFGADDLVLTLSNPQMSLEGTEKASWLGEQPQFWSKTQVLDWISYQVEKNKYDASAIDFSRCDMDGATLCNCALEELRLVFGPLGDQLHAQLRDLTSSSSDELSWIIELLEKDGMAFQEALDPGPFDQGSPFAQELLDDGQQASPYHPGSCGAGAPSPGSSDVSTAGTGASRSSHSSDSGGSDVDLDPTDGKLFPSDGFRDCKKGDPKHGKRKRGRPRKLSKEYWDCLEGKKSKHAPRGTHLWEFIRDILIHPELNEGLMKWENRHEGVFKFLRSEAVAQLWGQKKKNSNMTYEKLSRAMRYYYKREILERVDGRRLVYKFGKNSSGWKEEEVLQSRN
The note with it: protein: recombinant; tags: N-terminal GST; dsDNA, one strand shown. In short, it runs like this: as §1

The target in a further test is CRX (Homo sapiens, UniProt O43186 1-299). The note with it: protein: recombinant; tags: N-terminal GST; dsDNA, one strand shown. In short, it runs like this:
as §1

The next test deals with ETV1 (Homo sapiens, UniProt P50549 1-477). The note with it: protein: recombinant; tags: N-terminal GST; dsDNA, one strand shown. In short, it runs like this: as §1
Another test has as its target T6, ERF (Homo sapiens, UniProt P50548 1-548).
T6 sequence: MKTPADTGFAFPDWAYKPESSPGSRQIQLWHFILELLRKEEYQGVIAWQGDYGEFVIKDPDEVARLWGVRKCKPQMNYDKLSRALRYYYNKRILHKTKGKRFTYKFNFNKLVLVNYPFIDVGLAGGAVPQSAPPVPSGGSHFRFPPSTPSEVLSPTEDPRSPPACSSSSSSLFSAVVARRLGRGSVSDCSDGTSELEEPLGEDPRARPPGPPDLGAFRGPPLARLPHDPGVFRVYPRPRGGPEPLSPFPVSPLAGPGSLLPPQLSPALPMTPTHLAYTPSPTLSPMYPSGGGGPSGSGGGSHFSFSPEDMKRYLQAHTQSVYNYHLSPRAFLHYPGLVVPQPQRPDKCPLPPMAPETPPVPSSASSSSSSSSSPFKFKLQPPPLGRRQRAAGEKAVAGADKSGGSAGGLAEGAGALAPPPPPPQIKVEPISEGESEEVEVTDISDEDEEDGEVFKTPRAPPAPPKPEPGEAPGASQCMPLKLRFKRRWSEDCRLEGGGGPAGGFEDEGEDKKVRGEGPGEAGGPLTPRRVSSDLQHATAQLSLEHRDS
The note with it: protein: recombinant; tags: N-terminal GST; dsDNA, one strand shown. A digest of the protocol: as §1

For another test, the target named is T7, ETV3L (Homo sapiens, UniProt Q6ZN32 1-361).
T7 sequence: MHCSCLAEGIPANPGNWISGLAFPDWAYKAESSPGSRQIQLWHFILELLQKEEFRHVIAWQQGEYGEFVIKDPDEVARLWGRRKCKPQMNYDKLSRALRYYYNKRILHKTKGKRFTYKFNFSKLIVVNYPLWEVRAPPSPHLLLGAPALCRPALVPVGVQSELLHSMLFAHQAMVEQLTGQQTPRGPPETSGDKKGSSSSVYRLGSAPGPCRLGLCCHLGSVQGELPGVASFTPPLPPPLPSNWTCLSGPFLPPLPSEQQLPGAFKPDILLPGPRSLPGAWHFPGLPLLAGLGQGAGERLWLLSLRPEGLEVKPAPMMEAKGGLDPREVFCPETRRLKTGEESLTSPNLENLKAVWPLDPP
The note with it: protein: recombinant; tags: N-terminal GST; dsDNA, one strand shown. In short, it runs like this:
as §1

The target of another test is T8, ETS2 (Homo sapiens, UniProt P15036 1-469).
T8 sequence: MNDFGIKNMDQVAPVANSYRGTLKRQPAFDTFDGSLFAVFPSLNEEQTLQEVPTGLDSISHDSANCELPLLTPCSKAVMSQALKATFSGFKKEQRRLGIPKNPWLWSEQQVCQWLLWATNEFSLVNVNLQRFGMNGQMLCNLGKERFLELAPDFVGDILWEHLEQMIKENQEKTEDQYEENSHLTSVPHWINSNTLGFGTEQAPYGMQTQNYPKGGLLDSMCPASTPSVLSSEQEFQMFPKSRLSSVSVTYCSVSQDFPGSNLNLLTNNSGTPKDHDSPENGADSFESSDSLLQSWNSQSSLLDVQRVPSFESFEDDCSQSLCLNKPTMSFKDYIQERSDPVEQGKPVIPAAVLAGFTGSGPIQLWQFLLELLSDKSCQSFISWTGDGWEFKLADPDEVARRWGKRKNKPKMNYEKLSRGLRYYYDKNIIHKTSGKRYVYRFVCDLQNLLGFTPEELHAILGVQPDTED
The note with it: protein: recombinant; tags: N-terminal GST; dsDNA, one strand shown. In short, it runs like this:
as §1

A further test has as its target T9, SPDEF (Homo sapiens, UniProt O95238 1-335).
T9 sequence: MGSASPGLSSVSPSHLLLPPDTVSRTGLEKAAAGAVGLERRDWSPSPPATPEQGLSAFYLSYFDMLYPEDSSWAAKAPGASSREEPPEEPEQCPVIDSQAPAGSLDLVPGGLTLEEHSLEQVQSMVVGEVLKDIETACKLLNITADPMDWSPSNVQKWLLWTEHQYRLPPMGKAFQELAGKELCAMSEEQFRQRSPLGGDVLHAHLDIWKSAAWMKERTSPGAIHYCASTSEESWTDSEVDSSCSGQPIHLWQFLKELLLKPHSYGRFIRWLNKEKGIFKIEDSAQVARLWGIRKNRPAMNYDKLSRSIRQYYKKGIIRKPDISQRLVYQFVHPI
The note with it: protein: recombinant; tags: N-terminal GST; dsDNA, one strand shown. A digest of the protocol: as §1

The target in the next test is T10, ETV7 (Homo sapiens, UniProt Q9Y603 1-341).
T10 sequence: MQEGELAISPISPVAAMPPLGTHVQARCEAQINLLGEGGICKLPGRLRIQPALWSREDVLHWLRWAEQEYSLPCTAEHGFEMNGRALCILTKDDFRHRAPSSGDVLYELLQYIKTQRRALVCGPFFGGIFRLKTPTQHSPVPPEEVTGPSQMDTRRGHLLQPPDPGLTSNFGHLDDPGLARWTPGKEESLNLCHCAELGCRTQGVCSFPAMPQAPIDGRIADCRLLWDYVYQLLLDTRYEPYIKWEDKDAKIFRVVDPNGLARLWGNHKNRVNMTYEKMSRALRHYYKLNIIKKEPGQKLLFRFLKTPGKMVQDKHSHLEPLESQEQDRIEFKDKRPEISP
The note with it: protein: recombinant; tags: N-terminal GST; dsDNA, one strand shown. A digest of the protocol: as §1

The target in another test is T11, ELF5 (Homo sapiens, UniProt Q9UKW6-2 1-255).
T11 sequence: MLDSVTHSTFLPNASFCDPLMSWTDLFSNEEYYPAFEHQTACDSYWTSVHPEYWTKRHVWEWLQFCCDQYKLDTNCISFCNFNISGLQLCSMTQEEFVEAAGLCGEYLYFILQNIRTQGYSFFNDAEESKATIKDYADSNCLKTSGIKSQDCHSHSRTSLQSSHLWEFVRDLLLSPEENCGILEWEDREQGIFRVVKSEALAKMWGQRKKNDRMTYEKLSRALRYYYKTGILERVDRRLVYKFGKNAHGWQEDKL
The note with it: protein: recombinant; tags: N-terminal GST; dsDNA, one strand shown. A digest of the protocol:
as §1

In a further test the target is T12, ETV3 (Homo sapiens, UniProt P41162-2 1-143).
T12 sequence: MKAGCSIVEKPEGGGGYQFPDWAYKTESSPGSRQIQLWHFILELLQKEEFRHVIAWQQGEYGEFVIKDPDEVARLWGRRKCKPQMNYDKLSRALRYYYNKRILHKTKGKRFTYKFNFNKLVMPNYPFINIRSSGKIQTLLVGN
The note with it: protein: recombinant; tags: N-terminal GST; dsDNA, one strand shown. In short, it runs like this:
as §1

The target in another test is ETV6 (Homo sapiens, UniProt P41212 1-452). The note with it: protein: recombinant; tags: N-terminal GST; dsDNA, one strand shown. A digest of the protocol: as §1
Chain of ETV6 (P41212 whole entry): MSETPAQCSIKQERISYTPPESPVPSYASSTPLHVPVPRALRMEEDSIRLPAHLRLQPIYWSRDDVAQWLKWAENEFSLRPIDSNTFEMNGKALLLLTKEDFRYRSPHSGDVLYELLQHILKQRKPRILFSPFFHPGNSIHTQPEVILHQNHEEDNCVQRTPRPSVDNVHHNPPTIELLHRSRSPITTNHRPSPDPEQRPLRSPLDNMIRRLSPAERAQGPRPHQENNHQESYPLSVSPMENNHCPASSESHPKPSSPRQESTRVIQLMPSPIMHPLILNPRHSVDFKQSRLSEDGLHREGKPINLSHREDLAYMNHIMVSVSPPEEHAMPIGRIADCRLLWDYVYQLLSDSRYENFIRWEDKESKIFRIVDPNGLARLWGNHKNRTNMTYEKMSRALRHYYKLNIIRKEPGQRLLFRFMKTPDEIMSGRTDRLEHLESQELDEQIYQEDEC

Chain of HSF1 (Q00613 whole entry): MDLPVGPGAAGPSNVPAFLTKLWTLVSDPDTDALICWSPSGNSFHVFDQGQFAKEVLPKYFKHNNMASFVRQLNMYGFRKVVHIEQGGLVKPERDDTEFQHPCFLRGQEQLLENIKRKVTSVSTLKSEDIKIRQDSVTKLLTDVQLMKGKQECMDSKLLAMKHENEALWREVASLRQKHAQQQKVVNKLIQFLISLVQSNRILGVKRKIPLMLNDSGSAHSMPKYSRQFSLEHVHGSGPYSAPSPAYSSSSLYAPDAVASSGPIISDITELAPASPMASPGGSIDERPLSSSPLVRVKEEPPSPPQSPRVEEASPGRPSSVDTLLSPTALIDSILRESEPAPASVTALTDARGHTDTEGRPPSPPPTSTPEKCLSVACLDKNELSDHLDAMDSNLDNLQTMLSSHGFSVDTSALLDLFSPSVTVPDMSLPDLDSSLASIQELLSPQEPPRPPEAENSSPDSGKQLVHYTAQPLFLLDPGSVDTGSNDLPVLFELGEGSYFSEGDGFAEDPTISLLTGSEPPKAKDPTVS
Chain of CRX (O43186 whole entry): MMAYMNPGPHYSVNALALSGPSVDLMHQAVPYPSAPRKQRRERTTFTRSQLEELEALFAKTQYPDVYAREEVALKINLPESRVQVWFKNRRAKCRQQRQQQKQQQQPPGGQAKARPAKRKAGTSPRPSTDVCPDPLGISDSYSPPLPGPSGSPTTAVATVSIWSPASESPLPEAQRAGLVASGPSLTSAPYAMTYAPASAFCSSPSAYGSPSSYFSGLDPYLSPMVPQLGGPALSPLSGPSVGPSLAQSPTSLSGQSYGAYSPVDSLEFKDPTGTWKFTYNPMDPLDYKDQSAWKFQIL
Chain of ETV5 (P41161 whole entry): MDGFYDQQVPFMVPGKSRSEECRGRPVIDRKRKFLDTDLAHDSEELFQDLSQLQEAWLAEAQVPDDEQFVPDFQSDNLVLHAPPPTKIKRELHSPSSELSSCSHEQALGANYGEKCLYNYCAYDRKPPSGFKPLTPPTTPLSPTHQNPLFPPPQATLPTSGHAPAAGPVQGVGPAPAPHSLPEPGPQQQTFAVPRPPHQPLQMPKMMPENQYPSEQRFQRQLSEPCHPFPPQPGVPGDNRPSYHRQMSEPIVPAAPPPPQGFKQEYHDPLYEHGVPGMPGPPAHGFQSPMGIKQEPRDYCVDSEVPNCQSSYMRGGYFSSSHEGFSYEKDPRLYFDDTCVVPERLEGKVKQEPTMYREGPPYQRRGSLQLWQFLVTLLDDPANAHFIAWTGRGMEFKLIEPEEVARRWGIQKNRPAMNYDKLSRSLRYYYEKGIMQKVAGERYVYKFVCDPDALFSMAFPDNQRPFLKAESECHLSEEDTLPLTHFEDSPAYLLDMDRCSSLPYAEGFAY
Chain of ELF4 (Q99607 whole entry): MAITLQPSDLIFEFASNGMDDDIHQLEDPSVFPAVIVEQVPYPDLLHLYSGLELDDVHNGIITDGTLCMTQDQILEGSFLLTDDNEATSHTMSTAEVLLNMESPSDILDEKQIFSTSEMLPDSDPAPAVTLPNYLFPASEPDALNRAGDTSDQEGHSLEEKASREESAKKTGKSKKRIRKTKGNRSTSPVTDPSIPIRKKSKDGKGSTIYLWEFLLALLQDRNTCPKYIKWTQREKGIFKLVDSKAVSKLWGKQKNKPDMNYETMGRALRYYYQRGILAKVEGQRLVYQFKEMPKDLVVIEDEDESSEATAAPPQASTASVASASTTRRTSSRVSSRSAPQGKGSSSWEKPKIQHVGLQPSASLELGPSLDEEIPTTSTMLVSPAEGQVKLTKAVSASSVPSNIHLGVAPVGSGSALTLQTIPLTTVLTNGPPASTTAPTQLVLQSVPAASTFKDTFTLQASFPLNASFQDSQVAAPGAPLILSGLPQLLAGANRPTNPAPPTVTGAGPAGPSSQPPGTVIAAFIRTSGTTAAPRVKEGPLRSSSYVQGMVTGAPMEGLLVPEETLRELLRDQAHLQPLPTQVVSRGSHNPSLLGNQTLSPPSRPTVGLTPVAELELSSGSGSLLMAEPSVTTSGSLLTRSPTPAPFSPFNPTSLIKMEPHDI
Chain of ETV1 (P50549 whole entry): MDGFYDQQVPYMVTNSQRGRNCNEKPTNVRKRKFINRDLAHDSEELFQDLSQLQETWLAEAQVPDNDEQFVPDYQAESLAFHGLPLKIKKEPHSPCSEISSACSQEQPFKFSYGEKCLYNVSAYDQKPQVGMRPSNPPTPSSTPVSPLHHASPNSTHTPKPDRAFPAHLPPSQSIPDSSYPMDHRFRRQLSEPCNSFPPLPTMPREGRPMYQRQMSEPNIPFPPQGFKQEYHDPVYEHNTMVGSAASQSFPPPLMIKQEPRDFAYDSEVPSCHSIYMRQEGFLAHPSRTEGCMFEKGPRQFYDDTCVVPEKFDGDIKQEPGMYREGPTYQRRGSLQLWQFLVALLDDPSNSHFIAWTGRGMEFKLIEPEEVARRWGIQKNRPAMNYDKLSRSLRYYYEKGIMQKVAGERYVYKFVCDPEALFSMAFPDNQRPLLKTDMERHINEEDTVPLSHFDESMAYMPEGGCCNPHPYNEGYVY

For CTCATT, the binding signal in the test with FEV was 1.44 fold enrichment (6-mer frequency, TF over GST control); with ETV5, 1.41 fold enrichment (6-mer frequency, TF over GST control); with HSF1, 1.36 fold enrichment (6-mer frequency, TF over GST control); with SPIC it was 1.29 fold enrichment (6-mer frequency, TF over GST control); with ELF4, 1.52 fold enrichment (6-mer frequency, TF over GST control); with ELK4 it was 1.63 fold enrichment (6-mer frequency, TF over GST control). Besides, the binding signal with ETV2 was 1.49 fold enrichment (6-mer frequency, TF over GST control); with ELF3, 1.35 fold enrichment (6-mer frequency, TF over GST control); in the test with CRX, 1.45 fold enrichment (6-mer frequency, TF over GST control); with ETV1 it was 1.52 fold enrichment (6-mer frequency, TF over GST control); with ERF, 1.35 fold enrichment (6-mer frequency, TF over GST control); in the test with ETV3L, 1.47 fold enrichment (6-mer frequency, TF over GST control). Further, the binding signal was 1.49 fold enrichment (6-mer frequency, TF over GST control) with ETS2; 1.33 fold enrichment (6-mer frequency, TF over GST control) with SPDEF; 1.29 fold enrichment (6-mer frequency, TF over GST control) with ETV7; 1.5 fold enrichment (6-mer frequency, TF over GST control) in the test with ELF5; 1.39 fold enrichment (6-mer frequency, TF over GST control) in the test with ETV3; 1.45 fold enrichment (6-mer frequency, TF over GST control) with ETV6.

The values are drawn from publication PMC7862700, “An all-to-all approach to the identification of sequence-specific readers for epigenetic DNA modifications on cytosine”.
